Results on 59 compounds are retold here after PubChem BioAssay AID1347041 (National Center for Advancing Translational Sciences (NCATS), 2019).

Structures are written as SMILES. “And” between values parts separate entries of the source, which are not always exact repeats. Identical values can stand only once. The campaign covered roughly 480,000 compounds. About 740 (0.15%) were called active. No stated cut-off is given here; in the data, active means activity change below about -30%; inconclusive means mostly about -25% to -30%; inactive means weaker than that. This excerpt belongs to a sample that is enriched for actives. The source holds several records for some structures; these can differ, active in one and inactive in another.

The experiment concerns the target L-lactate dehydrogenase A chain (Homo sapiens) (UniProt P00338). Kind of experiment: qHTS assay for inhibitors of human lactate dehydrogenase.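 Further: values are at about 110 or 230 µM; plate controls were DMSO wells for no effect and wells without enzyme for full effect.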 The conditions noted are these: purified LDHA, NADH/diaphorase-resazurin fluorescence; stronger effect = lower value. An outline of the steps: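 Human LDH5 (2 nM) was incubated with 0.06 mM NADH and 0.2 mM pyruvate for 5 min at room temperature in Tris pH 7.4. Remaining NADH was coupled through diaphorase/resazurin, and resorufin fluorescence was read at 0 and 20 min.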
A general note: Quantitative high-throughput screening tests each substance at several concentrations.
`O=C(Nc1ccc(N2CCOCC2)cc1)c1ccc2c(c1)S(=O)(=O)c1ccccc1C2=O`: the activity change is 0.869% (inactive).

With `COc1ccc(NC(=O)c2cnn3c2NC(C(=O)O)=CC3c2ccc(F)cc2)cc1` (centres undefined), the activity change is 18.2% (inactive).

In the case of `CC1(C)CC(N2CCN(C(c3ccccc3)c3ccccc3)CC2)=CC(=[N+]2CCCCC2)C1`, the activity change is -64.6% (active).

Consider `Cc1ccc2oc(C(=O)Nc3ccccc3F)cc(=O)c2c1`, for which the activity change is 7.9% (inactive).

Regarding `O=C(COc1c(I)cc(Cl)c2cccnc12)N1CCCC1`, the activity change is -11.3% (inactive).

With `Cc1[nH]n(-c2nc(-c3ccccc3)cs2)c(=O)c1CC(=O)Nc1cccc(Cl)c1`, the activity change is -4.25% (inactive).

For `Cc1ccsc1/C=N/n1c(=S)[nH]nc(C)c1=O`, the activity change was -32.7% (active).

For `CCN(CC(=O)N(C)C)Cc1ccc(F)c2cccnc12`, the activity change is 0.454% (inactive).

`CN(Cc1ccc(Cl)cc1)C(=O)Cn1nnn(-c2cccs2)c1=O`: the activity change is -0.86% (inactive).

`O=C(Cc1c[nH]c2ccccc12)Nc1cc(F)cc(F)c1`: the activity change was 0.607% (inactive).

On to `Cc1ccc(S(=O)(=O)N2CCN(C(=O)Cc3sc(C)nc3-c3ccc(F)cc3)CC2)c(C)c1`, for which the activity change is 1.74% (inactive) and -33% (active).

Regarding `CC(=O)c1ccccc1NC(=O)c1ccccc1Cc1ccccc1`, the activity change is -24.1% (inactive).

For `O=C(CCc1ncc(-c2ccccc2F)o1)NCc1ccc2c(c1)OCO2`, the activity change was 9.36% (inactive).

Regarding `CC(C)(C)n1nc(N)c2cc([N+](=O)[O-])ccc21`, the activity change was -0.323% (inactive).

Take `CCOC(=O)C1=C(CN2CCN(C(=O)OC(C)(C)C)CC2)NC(=O)NC1c1ccccc1OCC` (centres undefined): the activity change was -21.6% (inactive).

For `Cc1n[nH]c(=O)nc1N/N=C/c1cccs1`, the activity change is 10.4% (inactive).

Consider `O=C(O)C1CCN(c2ccc3nnc(C(F)(F)F)n3n2)CC1`, for which the activity change was -1.19% (inactive).

For `CCN(CC)S(=O)(=O)c1ccc(N2CCCC2)c(NS(=O)(=O)c2cccs2)c1`, the activity change was -11.2% (inactive).

Turning to `CCOc1ccccc1NC(=O)Cn1c2ncccc2c(=O)n1-c1ccc(C)c(C)c1`, the activity change is -10% (inactive).

On to `COc1ccc(CNS(=O)(=O)c2ccc(-c3ccc(=O)[nH]n3)s2)cc1`, for which the activity change is -1.99% (inactive).

On to `Cn1c(/C(C#N)=C2/CCCCCN2)nc2ccccc21`, for which the activity change was 1.28% (inactive).

Consider `CC(C)Cn1nc(C(=O)NCc2ccccc2F)c2ccccc2c1=O`, for which the activity change was 8.3% (inactive).

On to `CC(OC(=O)c1cccc(-n2cnnn2)c1)C(=O)Nc1ccc(N2CCOCC2)cc1` (centres undefined), for which the activity change is 6.53% (inactive).

Consider `CC(=O)Nc1cccc(NC(=O)c2nc(-c3ccccc3)oc2C)c1`, for which the activity change was -3.27% (inactive).

Take `O=C(NCc1nc(-c2ccc(Cl)cc2)no1)c1cc2ccccc2o1`: the activity change was 0.842% (inactive).

On to `CCCCOc1ccc(C(=O)NO)cc1`, for which the activity change was 12.4% (inactive).

Turning to `CCc1ccc(NC(=O)CSc2nccn2Cc2ccccc2OC)cc1`, the activity change is 8.74% (inactive).

Consider `COC(=O)c1cc(NCC(=O)N2CCNC2=O)ccc1Cl`, for which the activity change was -2.4% (inactive).

With `O=C(NC1CCCC1)c1nc(-c2cccc3[nH]ccc23)no1`, the activity change is -3.9% (inactive).

On to `O=C(COc1ccccc1F)Nc1ccc(C(=O)OCc2cc(=O)n3nc(C4CC4)sc3n2)cc1`, for which the activity change is 0.0167% (inactive).

For `CC(=O)[C@@H]1SC(N)=C(C#N)[C@H]1c1cccs1`, the activity change is 12.5% (inactive).

For `CCNC(=O)CN1CCN(C(C(=O)O)c2c[nH]c3ccc(OCc4ccccc4)cc23)CC1` (centres undefined), the activity change was -6.48% (inactive).

With `O=C(CCc1nc(-c2ccccc2)no1)N1CCc2sccc2C1c1cccs1` (centres undefined), the activity change is 9.21% (inactive).

For `CC(NC(=O)c1cc(Cl)sc1Cl)C12CC3CC(CC(C3)C1)C2` (centres undefined), the activity change is 1.53% (inactive).

As for `Cc1ccc(-c2nnn(Cc3csc(-c4ccccc4Cl)n3)n2)cc1`, the activity change was -3.25% (inactive).

Regarding `CC(=O)c1c(C)[nH]c(C)c1C`, the activity change is -0.832% (inactive).

As for `CC1CCCN(CCOCCOc2ccccc2-c2ccccc2)C1` (centres undefined), the activity change is -8.67% (inactive).

With `C/C(=N\NC(=O)c1ccc(C(C)(C)C)cc1)C(C)C`, the activity change was 11.2% (inactive).

As for `Cc1oc(-c2ccccc2)nc1CC(=O)N(C)CC(=O)Nc1cccc2ccccc12`, the activity change is -30.2% (active).

Regarding `N#Cc1cc(NCC(=O)N2CCNC2=O)ccc1Cl`, the activity change is -31.1% (active).

Take `NC(N)=Nc1ccc(F)cc1`: the activity change was 0.928% (inactive).

Turning to `COc1ccc(C(=O)Nc2oc3ccc(Cl)cc3c(=O)c2-c2ccc3c(c2)OCO3)cc1`, the activity change was -4.91% (inactive).

For the compound `COc1ccc(-c2nc(=N)sn2-c2ccccc2)cc1`, the activity change is -63.7% (active).

On to `Cc1cc(C)cc(Nc2nc3ccccc3nc2NS(=O)(=O)c2ccccc2)c1`, for which the activity change was -9.61% (inactive).

Turning to `O=S(=O)(Cc1nnnn1-c1ccccc1)c1ccccc1`, the activity change is 0.923% (inactive) and -41.4% (active).

In the case of `COc1cc(Cl)c(C)cc1NC(=O)C(C)N1CCN(CCc2ccccc2)CC1` (centres undefined), the activity change was -11.8% (inactive).

In the case of `c1ccc(-c2nc(-c3ccc4c(c3)OCCCO4)cs2)nc1`, the activity change was 5.7% (inactive).

Consider `O=C(NN=Cc1ccccc1O)NN=Cc1ccccc1O`, for which the activity change was -72% (active).

Take `Cc1cc(C)c(S(=O)(=O)c2ccccc2)c(OC(=O)c2c(F)cccc2Cl)n1`: the activity change is -58% (active).

As to `CCN(CC)CCNC(=O)c1ccc2nc(C)c(C)nc2c1`, the activity change is 1.31% (inactive).

On to `O=S(=O)(Cc1nnnn1-c1ccc(Br)cc1)c1ccc(F)cc1`, for which the activity change is -2.83% (inactive).

For `COCCCN(C)Cc1cccc(OC)c1`, the activity change is -1.41% (inactive).

Turning to `Oc1c(Cl)cc(Cl)c(Cl)c1Cc1c(O)c(Cl)cc(Cl)c1Cl`, the activity change is -106% (active).

`COc1ccc(OCCOC(=O)c2nn(C)c(=O)c3ccccc23)cc1`: the activity change is 0.361% (inactive).

`CCN(c1ccccc1)c1nnc(NC(=O)Nc2ccccc2OC)s1`: the activity change was -2.61% (inactive).

Regarding `COc1ccc(NC(=O)CN(C)C(=O)c2nc(-c3ccccc3)oc2C)cc1`, the activity change was 7.53% (inactive).

On to `O=c1[nH]c(=O)n(Cc2ccco2)c2c1C(C(F)(F)F)(C(F)(F)F)N=C(c1ccco1)N2`, for which the activity change was -12.6% (inactive).

On to `COc1ccc(Br)cc1/C=C1\Cc2ccccc2C1=O`, for which the activity change was 0.293% (inactive).

For `NC(=O)c1ccc(NC(=O)CCc2ncc(-c3c(F)cccc3F)o2)cc1`, the activity change was -1.68% (inactive).
